# Bioassay records from PubChem BioAssay.
# Most compounds without a hit are left out; they make up all but 5.4% or so of the library.
# Beta cell apopt = beta cell apoptosis inhibition | INS-1E cytokine-induced death, ATP luminescence, 48 h; percent of positive-control rescue, neutral wells zero | protection from apoptosis, % (test concentration not listed) | 300,000 compounds, 0.8% hits;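 active = Every replicate reaches about 75%, or at least half do and their mean reaches it too, limit read from the data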;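 note: 0% = cytokine-treated negative control wells and 100% = positive control rescue; higher means more ATP so stronger rescue from cytokine killing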
# Calb FLC = C. albicans growth modulation with fluconazole | 300,000 compounds, 0.57% hits | growth inhibition, % (no concentration beside the values) | C. albicans CaCi-2 (fluconazole-resistant clinical isolate) + fluconazole, Alamar Blue growth, 48 h;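 active = growth inhibition above about 58% in most replicates, limit read from the data, passing the limit was not always enough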;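 note: all wells also contain fluconazole at 8 µg/ml as a sub-toxic cotreatment; 0% = median of DMSO wells and 100% = median of geldanamycin control wells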
# Mdm2 MdmX PPI = disrupts the human Mdm2-MdmX interaction | O15151+Q00987 | SaOS-2 split-luciferase Mdm2/MdmX complementation, luminescence | inhibition, % at 8 µM | 330,000 compounds, 3% hits | AID 485346;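 active = inhibition of at least 50% at 8 µM in the primary screen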
# Target sequence (O15151 whole entry, looked up): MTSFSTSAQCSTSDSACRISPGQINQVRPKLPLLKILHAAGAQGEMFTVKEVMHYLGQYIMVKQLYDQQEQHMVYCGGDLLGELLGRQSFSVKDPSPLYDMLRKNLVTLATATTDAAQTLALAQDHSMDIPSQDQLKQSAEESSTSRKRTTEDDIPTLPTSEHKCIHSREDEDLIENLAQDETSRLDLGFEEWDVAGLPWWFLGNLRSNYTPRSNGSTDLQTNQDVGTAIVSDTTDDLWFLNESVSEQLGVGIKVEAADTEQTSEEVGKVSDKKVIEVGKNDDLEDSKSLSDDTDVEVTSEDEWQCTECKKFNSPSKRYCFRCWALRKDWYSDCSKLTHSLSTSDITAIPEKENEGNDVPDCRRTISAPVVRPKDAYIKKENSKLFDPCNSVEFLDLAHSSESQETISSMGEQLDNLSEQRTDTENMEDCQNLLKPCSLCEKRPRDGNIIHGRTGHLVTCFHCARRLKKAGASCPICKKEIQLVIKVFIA
# Target sequence (Q00987 whole entry, looked up): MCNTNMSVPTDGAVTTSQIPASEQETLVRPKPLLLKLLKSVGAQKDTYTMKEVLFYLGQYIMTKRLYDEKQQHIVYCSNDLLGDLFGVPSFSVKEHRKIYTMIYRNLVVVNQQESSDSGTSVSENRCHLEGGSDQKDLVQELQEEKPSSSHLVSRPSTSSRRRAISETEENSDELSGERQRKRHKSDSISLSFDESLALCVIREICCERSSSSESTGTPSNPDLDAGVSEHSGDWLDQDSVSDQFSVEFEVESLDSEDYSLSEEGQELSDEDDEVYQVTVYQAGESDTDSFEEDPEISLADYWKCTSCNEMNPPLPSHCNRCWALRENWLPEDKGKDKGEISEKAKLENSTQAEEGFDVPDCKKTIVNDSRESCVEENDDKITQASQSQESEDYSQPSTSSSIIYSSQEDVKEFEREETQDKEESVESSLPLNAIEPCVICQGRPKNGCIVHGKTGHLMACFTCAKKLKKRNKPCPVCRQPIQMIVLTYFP
# CSC inhib = cancer stem cell inhibition | AID 2717 | inhibition, % at 7.5 µM | 300,000 compounds, 1.1% hits | cancer stem cell-like cells viability, luminescence; in the data active = inhibition above about 75%; tested in HMLE shEcad cells
# MPTP inh = inhibitors of mitochondrial permeability transition pore | inhibition, % at 10 µM | AID 602449 | isolated mouse mitochondria, Ca2+ swelling absorbance, 30 min | 360,000 compounds, 1.4% hits;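 active = inhibition of 50% or more, scaled per plate between neutral and stimulator controls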;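 note: 0% = DMSO wells given calcium and 100% = 1 mM EGTA wells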
# SKKanGAS inh = inhibitors of SKKanGAS S. pyogenes growth in kanamycin (SK-promoter or general growth effect); inhibition, % at 7.5 µM; BacTiter-Glo, 6 h; 300,000 compounds, 1.3% hits;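 active = mean replicate score, as percent of positive control median, at least 50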;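 note: strain carries kanamycin resistance gene driven by streptokinase promoter and grows in 40 µg/ml kanamycin; loss of luminescence reflects streptokinase promoter inhibition or plain growth inhibition; 0% = median of DMSO wells and 100% = positive control at its reference dose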
# Rh123 counter = membrane potential counter-screen of mitochondrial pore inhibitors; shares compounds with MPTP inh; isolated mitochondria, Rhodamine 123 fluorescence; inhibition, % at 10 µM; 5,000 compounds, 78% hits; in the data active = inhibition above about 22%;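 note: 0% = DMSO vehicle and 100% = positive control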
# MPTP abs DR = dose response confirmation of mitochondrial permeability transition pore inhibitors; shares compounds with MPTP inh; isolated mitochondria swelling, absorbance; IC50, µM; 780 compounds, 58% hits; in the data active = IC50 below about 20 µM
# MPTP counter DR = active in counter-screen for permeability transition pore inhibitors | shares compounds with MPTP inh | isolated mitochondria counterscreen, fluorescence read-out | IC50, µM | 780 compounds, 49% hits; in the data active = IC50 below about 80 µM
# Starred values were filed as active, the others as inactive; i = inactive; ? = inconclusive; nt = no result shown; ! = not confirmed by another sample.
SMILES,Beta cell apopt,Calb FLC,Mdm2 MdmX PPI,CSC inhib,MPTP inh,SKKanGAS inh,Rh123 counter,others
Cc1cc(C)c2nc(N3CCC(C(=O)NCC4CCCO4)CC3)sc2c1 (configuration not stated),2,-3,-10,-19,-2,-3,nt,
C=CCn1nc(-c2ccccc2)c(N2CCCCC2)cc1=O,-8,-18,-3,15,2,-9,nt,
CCCCCOc1ccc(C(=O)NC(CCC)C(=O)O)cc1 (configuration not stated),-2,16,-8,1,1,-4,nt,
Cn1c(CCC(=O)Nc2ccc(S(C)(=O)=O)cc2)nc2cc(S(=O)(=O)N3CCOCC3)ccc21,nt,nt,nt,nt,0,nt,nt,
CCCCCCCCSc1nnc(CSc2nc3nc(C)cc(C)n3n2)o1,?,2,18,62,87*,12,-2,MPTP abs DR=i;MPTP counter DR=50*
CCOC(=O)c1sc(=NC(=O)c2ccccc2Br)n(C)c1C,nt,6,-174,-11,1,-2,nt,
Cc1c(C(=O)O)sc2nc(SCC(=O)Nc3ccc(S(=O)(=O)NCCCC(=O)O)cc3)[nH]c(=O)c12,-6,?,-7,-3,-1,-7,nt,
CCOC(=O)c1cc(OC(=O)Cc2ccc(OC)c(S(=O)(=O)N3CCOCC3)c2)cc(C(=O)OCC)c1,nt,nt,nt,nt,1,nt,nt,
COc1ccc(SC[C@H](Cc2ccccc2)N2CCN(C)CCC2=O)cc1,0,0,15,6,-3,1,nt,
COc1ccc(Nc2cc(=O)n(C3CCCCC3)c(=O)[nH]2)c(OC)c1,-5,0,9,-8,-5,13,nt,
COC(=O)c1ccc(C)c(NC(=S)NCc2ccc(Cl)cc2)c1,-1,-9,8,-10,26,10,nt,
CS(=O)(=O)N(CC(=O)NCCSCc1ccccc1)c1ccc2c(c1)OCO2,3,0,0,16,-2,4,nt,
COc1cc(C(=O)Nc2ccc(C)cc2C(NCC(=O)NN)c2ccccc2)cc(OC)c1OC (configuration not stated),-1,6,3,-10,1,10,nt,
COc1[nH]c(/N=C/c2ccccc2)c(C#N)c1C#N,-1,-10,7,-12,87*,2,33*,
CC(C)(C)c1ccc(CNc2ccc([N+](=O)[O-])cn2)cc1,-4,-50,nt,10,56*,-1,75*,
CC(C)c1nc2sc3c(=O)[nH]cnc3c2c2c1CCC2,2,60,-17,15,8,-6,nt,
CCCCc1ccc(NC(=S)Nc2cccnc2)cc1,nt,13,-2,-16,80*,1,73*,
CCc1ccc(S(=O)(=O)NCc2ccc(C(=O)NCCN(Cc3ccccc3)C(C)C)cc2)cc1,nt,nt,nt,nt,97*,nt,93*,
Cc1ccc(/C=C/C(=O)Nc2nn[nH]n2)o1,-7,-1,16,-1,0,-1,nt,
C=C(C)c1cccc(C(C)(C)NC(=O)Nc2cccnc2)c1,-8,-4,7,-5,2,-3,nt,
CCCNC(=O)c1ccc(COc2ccc(C(C)(C)C)cc2)o1,13,12,10,35,26,4,nt,
COc1ccc(CN2CCN(CCCCOc3ccc(Cl)cc3)CC2)c(OC)c1OC,30,-36,14,11,66*,-24,29*,
S=C(Nc1ccccc1)Nc1ccc(Br)cc1,-1,-1,14,25,95*,6,88*,
O=C1[C@H](Oc2ccccc2)[C@@H](c2ccncc2)N1c1ccncc1,nt,nt,16,nt,-2,nt,nt,
O=C1NC(=S)NC1=Cc1ccc(Cl)cc1Cl,nt,nt,nt,nt,2,nt,nt,
SMILES,Beta cell apopt,Calb FLC,Mdm2 MdmX PPI,CSC inhib,MPTP inh,SKKanGAS inh,Rh123 counter,others
COC(=O)c1c(NC(=O)Cc2ccccc2)sc2c1CC(C)(C)NC2(C)C,-7,25,22,-6,74*,5,-3,MPTP abs DR=i;MPTP counter DR=>80
CCN(CC)CC#CCC(C)(c1ccccc1)c1ccccc1,10,-2,18,24,59*,2,6,MPTP abs DR=i;MPTP counter DR=28*
Cc1nn(C)cc1C(=O)Nc1cc(Oc2ccc(Cl)cc2)cc([N+](=O)[O-])c1,5,3,21,-1,4,-8,nt,
CC(=O)N1c2ccc(S(=O)(=O)N3CCCC(C(=O)N4CCCCC4)C3)cc2CC1C (configuration not stated),2,-11,12,-22,0,-1,nt,
COC(=O)c1ccc(C(=O)N(C)C2CCCN(Cc3ccccc3F)C2)nc1 (configuration not stated),nt,2,5,12,0,3,nt,
CCc1c(C)nc2ccc(Br)cc2c1Cl,0,-7,-25,-8,97*,2,93*,
Cc1csc2nc(CNS(=O)(=O)c3cccnc3)cn12,-6,5,24,-13,-2,-6,nt,
COc1ccc2sc(N(CCCN(C)C)C(=O)c3ccc(C(=O)c4ccccc4)cc3)nc2c1,nt,-8,26,18,80*,-5,-9,MPTP abs DR=14*;MPTP counter DR=64*
Cc1cc(C)nc(/N=C(\N)Nc2ccc(C)c([N+](=O)[O-])c2)n1,21,-3,22,-2,4,-4,nt,
O=C(Nc1nnc(C2CC2)s1)c1ccc(Cl)c(S(=O)(=O)N2CCc3ccccc3C2)c1,5,7,-5,-9,51*,40,60*,
COC(=O)[C@]1(Cc2ccccc2)N[C@H](CN(C)C(=O)c2ccccc2)[C@@H]2C(=O)N(C)C(=O)[C@@H]21,nt,nt,8,nt,3,nt,nt,
Cc1nc2ccccc2c2c1CC(C(C)(Cl)Br)O2 (configuration not stated),57,29,15,-10,60*,-6,84*,
CC(C)c1ccc(/C=N/NC(=O)c2ccccn2)cc1,5,5,-64,?,1,48,nt,
CCOc1ccc(NC(=S)NNc2ccnc3cc(Cl)ccc23)cc1,2,-9,18,nt,81*,-12,63*,
CN(C)c1ccc(C=c2c3ccccc3n3c2cc(-c2ccccc2)[n+]3C)cc1,nt,nt,nt,nt,58*,nt,75*,
COc1ccc(C2SCCN2C(=S)Nc2cccc(Cl)c2)cc1 (configuration not stated),-4,7,10,nt,96*,8,94*,
S=C(NCc1ccncc1)Nc1cc(Cl)cc(Cl)c1,2,-2,29,-7,68*,5,99*,
O=[N+]([O-])c1cc(/C=N\Nc2nccs2)ccc1O,nt,0,nt,nt,nt,24,nt,
COc1ccc(N2CCN(S(=O)(=O)c3ccc4c(c3)CCCC4)CC2)c([N+](=O)[O-])c1,48,-7,17,13,79*,1,79*,
C=CCN(CC=C)C(=O)c1ccc2nc(Cc3ccc(OC)c(OC)c3)oc2c1,nt,7,4,-2,50*,-3,11,MPTP abs DR=i;MPTP counter DR=43*
COc1ccc(/C=C/C(=O)Nc2ccccc2C(=O)NCC(c2ccc(OC)cc2)N(C)C)cc1 (configuration not stated),nt,-5,43,-7,76*,4,-5,MPTP abs DR=12*;MPTP counter DR=>80
